Measurements as given in PubChem BioAssay (NCI).
Compounds without any hit were thinned out: in the full panel of roughly 79,000, 15% have a hit. Rule as the data show it: active = growth inhibition above about 70%; inactive = the rest.

Legend:
[1] = NCI Yeast Anticancer Drug Screen. Data for the rad50 strain (AID 155);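 also: 0% = growth of vehicle-only cultures of the same strain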; conditions: S. cerevisiae rad50 strain growth inhibition; at 50.0 µM; stronger effect = higher value
Procedure, shortened: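 Growth of the mutant yeast was measured after compound exposure and referenced to vehicle-treated cultures.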

[2] = NCI Yeast Anticancer Drug Screen. Data for the mec2-1 strain (AID 157); conditions: S. cerevisiae mec2-1 strain, at 50.0 µM, stronger effect = higher value
Procedure, shortened: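 Growth inhibition is read against vehicle-treated controls after compound exposure of the mec2-1 yeast strain, which is defective in DNA damage repair or cell cycle control.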

[3] = NCI Yeast Anticancer Drug Screen. Data for the sgs1 mgt1 strain (AID 161);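 also: 0% = growth of cultures given vehicle only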; conditions: S. cerevisiae sgs1 mgt1 strain, at 50.0 µM, stronger effect = higher value
Procedure, shortened: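 Compounds are added to genetically altered yeast, and growth is compared with cultures given vehicle alone to give percent inhibition.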

[4] = NCI Yeast Anticancer Drug Screen. Data for the cln2 rad14 strain (AID 165);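 also: 0% = growth equal to vehicle treated cultures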; conditions: S. cerevisiae cln2 rad14 strain, at 50.0 µM, stronger effect = higher value
Procedure, shortened: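 Growth inhibition, relative to vehicle-treated controls, is the read-out. The test organism is a yeast strain with defined genetic alterations, cln2 rad14.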

[5] = NCI Yeast Anticancer Drug Screen. Data for the bub3 strain (AID 167); conditions: S. cerevisiae bub3 mutant strain, at 50.0 µM, stronger effect = higher value
Procedure, shortened: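 Whole-cell yeast assay. The mutant strain was incubated with compounds, and growth inhibition was determined by comparison with vehicle-treated cells.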

[6] = NCI Yeast Anticancer Drug Screen. Data for the mlh1 rad18 strain (AID 175); conditions: S. cerevisiae mlh1 rad18 strain growth inhibition; at 50.0 µM; stronger effect = higher value
Procedure, shortened: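 Cells of a genetically altered yeast strain, deficient in DNA damage repair, were treated with compound. Their growth was then compared with that of vehicle-treated cultures to give inhibition.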

Measured: growth inhibition

O=C(N/N=C\c1cc(Br)cc(Br)c1O)N/N=C/c1cc(Br)cc(Br)c1O
inactive: [1] 41.4% | [2] 10.2% | [3] 43% | [4] 21.9% | [5] 39% | [6] 33.2%

CCCCC/C=N/Nc1nc(C)cc(=O)[nH]1
inactive: [1] 4.85% | [2] -5.6% | [3] -8.95% | [4] 15.7% | [5] -2.9% | [6] 4.4%

COS(=O)(=O)c1ccc(Br)cc1
inactive: [1] -6% | [2] -23.4% | [3] -17.3% | [4] -60.8% | [5] 0.6% | [6] -26.2%

COCCOC(=O)c1ccc(C(C)C)cc1
inactive: [1] 8.8% | [2] 0.35% | [3] 0.2% | [4] -9.35% | [5] 2.75% | [6] -0.45%

C/C(=N\O)C1(O)CCCCC1
inactive: [1] 28.9% | [2] 3.55% | [3] 8% | [4] 13.7% | [5] 7.45% | [6] 15.8%

[O-][N+](=Nc1cccc(Cl)c1)c1cccc(Cl)c1
inactive: [1] 19.7% | [2] -30.9% | [3] 24.9% | [4] 16.1% | [5] 21.2% | [6] 15.1%

C=CC(=O)OCCCCCCCC
inactive: [1] 5.4% | [2] -14.3% | [3] -29.4% | [4] -34.5% | [5] 2.4% | [6] 2.85%

Nc1ccc(N=Nc2ccc(O)cc2)c(N)n1
inactive: [1] -15.7% | [2] -20.1% | [3] -16.7% | [4] 2.85% | [5] 22.7% | [6] -4.7%

Cc1c(C(=O)O)c(=O)n(-c2ccccc2)n1C
inactive: [1] 3.1% | [2] -10.2% | [3] -8.75% | [4] 11% | [5] -16.9% | [6] 13.6%

c1ncc2[nH]cnc2n1
inactive: [1] -14.6% | [2] -4.1% | [3] -11.6% | [4] -69.2% | [5] 8.15% | [6] 6.3%

CC(=O)c1c[nH]c2ccccc12
inactive: [1] -6.8% | [2] -9.85% | [3] -19.6% | [4] -53.2% | [5] -2.25% | [6] 9.15%

CCCCC(=O)c1ccc(OC)cc1
inactive: [1] 1.9% | [2] -8.4% | [3] 2.75% | [4] 6.75% | [5] -8.3% | [6] -6.4%

CC(O)COc1ccc(-c2ccccc2)cc1 (stereo not drawn)
inactive: [1] 5.5% | [2] -2.9% | [3] 33% | [4] 15.9% | [5] 28.1% | [6] 19.9%

CC(C)CCOC(=O)c1ccccc1
inactive: [1] -7.2% | [2] -22.5% | [3] -34.1% | [4] -68.9% | [5] -29.1% | [6] -22.9%

CCCCC(CC)COC(C)=O (stereo not drawn)
inactive: [1] 14.4% | [2] -13.5% | [3] 2.15% | [4] 5.2% | [5] 12% | [6] 13.8%

C1CNC(C2=NCCN2)=N1
inactive: [1] -4.85% | [2] -8.2% | [3] -24.5% | [4] -26.1% | [5] -31.8% | [6] -7.25%

CC(=O)c1ccc(N=C(C#N)C2=C(O)c3ccccc3C2=O)cc1
inactive: [1] 15.7% | [2] -12.4% | [3] 25.8% | [4] 14.2% | [5] 10.9% | [6] 13.3%

CCc1nn(Cc2ccccc2)c2nc(C)c(CCc3ccccc3)c(Cl)c12
inactive: [1] -6.85% | [2] -4.6% | [3] -0.45% | [4] 2.6% | [5] 7.35% | [6] -2.75%

Nc1ncnc2c1nc(N)n2C1OC(CO)C(O)C1O (stereo not drawn)
inactive: [1] -2.6% | [2] -17.9% | [3] 0.4% | [4] -23.4% | [5] 15.3% | [6] 0%

COc1ccc(NC(=O)CCl)cc1
inactive: [1] 29.7% | [2] 12.8% | [3] 24.4% | [4] 17.9% | [5] 36.7% | [6] 23.6%

O=C(Cc1ccc(OCc2ccccc2)cc1)NCc1ccc2c(c1)OCO2
inactive: [1] 3.2% | [2] -5.5% | [3] -1.2% | [4] -10.8% | [5] 17.5% | [6] -9.5%

OC(c1ccccn1)C(O)c1ccccn1 (stereo not drawn)
inactive: [1] -2.55% | [2] -4.45% | [3] -0.6% | [4] -9% | [5] -5.6% | [6] 3.2%

N#Cc1ccc(NC(=O)Nc2cccc(C#N)c2)cc1
inactive: [1] -3.5% | [2] -12.3% | [3] -9.75% | [4] -15.1% | [5] -0.3% | [6] -15.6%

CCCCOC(OCCCC)c1ccccc1
inactive: [1] -26.5% | [2] -9.5% | [3] 20.7% | [4] -18.6% | [5] -1.8% | [6] 12.2%

COc1ccc(Oc2c(I)cc(CC(NC(C)=O)C(=O)O)cc2I)cc1 (stereo not drawn)
inactive: [1] 43.1% | [2] 40.5% | [3] 38.7% | [4] 51.5% | [5] 37.4% | [6] 49.7%

Nc1ccc(NC(=O)c2cccc(N)c2)cc1
inactive: [1] 15.2% | [2] 3.5% | [3] 6.4% | [4] -7.8% | [5] 19.2% | [6] 22%

O=C(O)c1cc([N+](=O)[O-])ccc1Cl
inactive: [1] 27.9% | [2] 11.2% | [3] 7.15% | [4] 21% | [5] 21.9% | [6] 34.4%

O=[N+]([O-])c1ccc(-c2noc(-c3cccs3)n2)cc1
inactive: [1] -3.2% | [2] -31.9% | [3] 13.4% | [4] 15% | [5] 10.7% | [6] -11.8%

O=[N+]([O-])c1ccc(S(=O)(=O)NN=C2CCCCC2)cc1
inactive: [1] 19.9% | [2] 13.2% | [3] 8.1% | [4] -31% | [5] 8.85% | [6] 37.8%

CCCCNC1(C#N)CCN(Cc2ccccc2)CC1
inactive: [1] -2.25% | [2] -7.95% | [3] -5.9% | [4] 6.75% | [5] -1.25% | [6] -5.7%

O=C(O)c1cccc([N+](=O)[O-])c1
inactive: [1] -28% | [2] -8% | [3] -21.8% | [4] -27.1% | [5] -23.1% | [6] -27.4%

O=C(NCCNC(=O)c1ccc(Cl)cc1Cl)c1ccc(Cl)cc1Cl
inactive: [1] -9.25% | [2] -10.8% | [3] -4% | [4] -42.2% | [5] -1.25% | [6] -20.2%

O=C(O)C(Cc1ccccc1)C(=O)O
inactive: [1] 5.8% | [2] -7.15% | [3] -27.7% | [4] -33% | [5] -18.4% | [6] -7.2%

O=C(O)c1cccc([N+](=O)[O-])c1O
inactive: [1] -41.4% | [2] 1.35% | [3] 8.95% | [4] -0.7% | [5] -0.8% | [6] 14.4%

CCCC1(c2ccccc2)NC(=O)NC1=O (stereo not drawn)
inactive: [1] 5.75% | [2] 0.3% | [3] -6.1% | [4] -81.1% | [5] 7.95% | [6] -13.7%

CCS(=O)(=O)c1cc(=O)[nH]c(=O)[nH]1
inactive: [1] 22.1% | [2] 24.9% | [3] -30.9% | [4] 32.5% | [5] -1.45% | [6] -1.6%

CCCCCCCCCCCCCC(=O)Oc1ccc[nH]c1=O
inactive: [1] -12.2% | [2] -19.6% | [3] -15.9% | [4] 11% | [5] 0.65% | [6] 0.7%

COc1cccc(O)c1O
inactive: [1] 3.45% | [2] 9.4% | [3] 1.2% | [4] 16.9% | [5] 9.95% | [6] 19.4%

O=[N+]([O-])c1ccc(CO)cc1
inactive: [1] 0.15% | [2] 0.35% | [3] 8.85% | [4] 6.75% | [5] 22.1% | [6] 4.1%

Clc1ccc(-c2n[nH]c3c2Cc2ccccc2-3)cc1Cl
inactive: [1] -5.1% | [2] -10.8% | [3] 16.4% | [4] 16.4% | [5] 11.8% | [6] 7.45%

CC(C)=NNc1ccc([N+](=O)[O-])cc1[N+](=O)[O-]
inactive: [1] 35.1% | [2] 12.8% | [3] 8.3% | [4] 25.4% | [5] -5.75% | [6] 44.3%

Nc1nc2c(c(-c3nc(N)nc4c3CCc3ccccc3-4)n1)CCc1ccccc1-2
inactive: [1] -0.5% | [2] -12.6% | [3] -25.1% | [4] 3.05% | [5] -20.5% | [6] 2.9%

CC1(C)Nc2cccc3c(N=Nc4ccc(N=Nc5ccccc5)c5ccccc45)ccc(c23)N1
inactive: [1] -50.5% | [2] -38.1% | [3] -27% | [4] -2.2% | [5] -5.2% | [6] -74.6%
